Source: PubChem BioAssay
Rv3671c inh: Rv3671c serine protease inhibitors, primary screen, biochemical, fluorescence polarization, M. tuberculosis H37Rv | P9WHR9 | 320,000 compounds, 0.048% hits | inhibition, % at 5.96 µM; in the data active = inhibition above about 38%;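 note: extracellular domain of Rv3671c used as enzyme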
PriA SSB inh: inhibitors of Klebsiella pneumoniae PriA binding to SSB C-terminal tail, primary screen, biochemical, AlphaScreen | PriA–SSB C-terminal tail interaction (Klebsiella pneumoniae) | AlphaScreen SSBct-PriA binding, biotinylated peptide | inhibition, % at 33 µM | 430,000 compounds, 0.6% hits; in the data active = inhibition mostly above about 37%, no sharp cut-off; inactive = mostly below about 20%
Mtb bLac sens: beta-lactam sensitization of Mtb H37Rv, H37Rv; 330,000 compounds, 0.27% hits; inhibition, % at 25 µM; M. tuberculosis H37Rv growth with meropenem, percent inhibition; call rule not given here;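 note: growth measured after seven days incubation then overnight dye step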
Mtb FBA inh: Mtb FBA enzyme inhibitors, primary screen, biochemical, fluorescence, strain H37Rv | purified M. tuberculosis FBA, fluorescence read-out | 360,000 compounds, 2.3% hits | inhibition, % at 1 µM | Fructose-bisphosphate aldolase (Mycobacterium tuberculosis (strain ATCC 25618 / H37Rv)), …; in the data active = inhibition above about 27%
GDH-TPI counter: GDH-TPI coupling enzyme inhibitors, primary screen, artefact control for M. tuberculosis FBA inhibitor project, biochemical, absorbance, full deck | GDH-TPI coupled enzyme counterscreen, NADH absorbance | inhibition, % at 4.8 µM | 360,000 compounds, 1.2% hits | AID 588335, 2011; in the data active = inhibition above about 30%
Mtb UGM inh: M. tuberculosis UGM enzyme inhibitors, primary screen, biochemical, fluorescence polarization, single point | UDP-galactopyranose mutase (Mycobacterium tuberculosis (strain ATCC 25618 / H37Rv)), … | purified UGM, fluorescence polarization probe displacement | inhibition, % at 10 µM | 320,000 compounds, 0.06% hits | AID 504406, 2011; in the data active = inhibition above about 10%, passing the limit was not always enough
Target sequence (P9WIQ1 whole entry, looked up): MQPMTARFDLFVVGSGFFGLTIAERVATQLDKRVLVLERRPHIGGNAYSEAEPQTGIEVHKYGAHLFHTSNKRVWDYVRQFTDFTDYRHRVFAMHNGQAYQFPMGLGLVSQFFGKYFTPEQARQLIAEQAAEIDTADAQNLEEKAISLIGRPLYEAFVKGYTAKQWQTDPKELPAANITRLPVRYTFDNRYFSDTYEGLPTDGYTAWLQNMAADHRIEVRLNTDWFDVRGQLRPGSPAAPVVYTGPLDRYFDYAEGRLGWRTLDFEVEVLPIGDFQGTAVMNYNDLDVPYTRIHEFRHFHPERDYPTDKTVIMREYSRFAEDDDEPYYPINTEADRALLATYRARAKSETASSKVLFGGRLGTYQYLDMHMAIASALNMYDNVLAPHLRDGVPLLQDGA
Hits are given with their value; . = inactive; / = no result given; + = active, no number; ! = a repeat was not active. An excerpt weighted towards active compounds, which were near 3.2% of everything screened.

SMILES	Rv3671c inh	PriA SSB inh	Mtb bLac sens	Mtb FBA inh	GDH-TPI counter	Mtb UGM inh
Cc1c(C(=O)Nc2nnc(C3CC3)s2)oc2c(Cl)cccc12	.	.	.	.	37	.
Cc1cccc(S(=O)(=O)Nc2ccc(-c3ccc4nnc(-c5ccccn5)n4n3)cc2)c1	/	79	/	/	/	/
O=C(CSc1ccc(-c2ccccn2)nn1)NCc1ccccc1	.	50!	.	.	.	.
Cc1ccc(C(O)CN)o1 (centres undefined)	/	.	/	/	/	/
O=C1CC(C(=O)O)S/C(=N\N=C\c2ccc(Br)cc2)N1 (centres undefined)	.	/	.	.	66	.
O=c1[nH]c2cc(Cl)ccc2c(O)c1-c1cccc(Oc2ccccc2)c1	.	.	.	.	.	.
O=C1NC(=O)/C(=C\c2ccc(Oc3ccc([N+](=O)[O-])cn3)cc2)S1	.	.	.	.	35	.
COc1ccc(NS(=O)(=O)c2ccc(NN=Cc3ccc(N4CCOCC4)cc3)c([N+](=O)[O-])c2)cc1	/	.	/	/	/	/
Cc1cc(C)cc(N2CN=c3sc(=Cc4ccco4)c(=O)n3C2)c1	/	.	/	/	/	/
Cc1c(Cl)cccc1NC(=O)C(=O)NCc1ccc([C@@H](O)c2ccco2)s1	/	.	/	/	/	/
Cc1cccc(C(C)Nc2ccc([N+](=O)[O-])cn2)c1 (centres undefined)	.	.	.	.	31.0	.
Cc1cc(N2CCN(C)CC2)nc2ccc(NC(=O)CCC(=O)N3CCN(c4ccc([N+](=O)[O-])cc4)CC3)cc12	.	.	.	.	.	.
CC(C)Cn1c(N)c(S(=O)(=O)c2cccs2)c2nc3ccccc3nc21	/	.	/	141.8	.	/
O=C(Cn1cncn1)Nc1cnn(CC2COc3ccccc3O2)c1 (centres undefined)	/	.	/	/	/	/
O=C1CC(C(=O)Nc2ccc(F)cc2)S/C(=N\N=C\c2ccco2)N1 (centres undefined)	.	/	.	.	34	.
COc1cc(/C=N/NC(=S)N/N=C/c2cc(OC)c(OC)c(OC)c2)cc(OC)c1OC	.	/	.	.	45	.
Cc1cc(N/N=C/c2ccc(O)cc2)nc(NS(=O)(=O)c2ccccc2)n1	.	/	.	.	74	.
COc1ccc(OC)c(/C=C/C(=O)OCC(=O)Nc2cccc(C(C)=O)c2)c1	.	.	.	.	.	.
CC(C)C(NC(=O)CN1C(=O)c2cccc3cccc1c23)C(C)C	.	.	.	.	36	.
c1ccc(-c2cn(C[C@H]3CC[C@@H]([C@@H]4CC[C@H](Cn5cc(-c6ccccn6)nn5)O4)O3)nn2)nc1	.	101	.	.	.	.
CC(=O)c1cccc(NC(=O)c2cc(-c3cccs3)on2)c1	.	.	.	.	.	.
CCC(=O)Oc1ccc2c(C)cc(=O)oc2c1C(=O)CC	.	.	.	.	.	.
c1ccc(Nc2cccc(Nc3ccccc3)n2)cc1	.	72	.	.	.	.
Cc1ccc(-c2cc3c(SCc4ccccc4Cl)nccn3n2)cc1C	/	.	/	/	/	/
Cc1cc(=Nc2ccccc2)n2ccsc2n1	/	.	/	/	/	/
SMILES	Rv3671c inh	PriA SSB inh	Mtb bLac sens	Mtb FBA inh	GDH-TPI counter	Mtb UGM inh
Cc1ccc(N(CCCCN2C(=O)c3ccccc3C2=O)C(=O)c2cccs2)cc1	.	66	.	.	.	.
CCCN1CCCc2cc(CCNS(=O)(=O)c3ccc(C)c(C)c3)ccc21	/	61	/	/	/	/
Cc1ccc2nc(-c3ccco3)c(Nc3ccccc3)n2c1	.	.	.	192.3	.	.
Cc1c(-c2ccccc2)n[nH]c1C(=O)N/N=C\c1c(Cl)cccc1Cl	/	.	/	/	/	/
O=C(O)c1ccccc1C1=Nc2ccc(O)cc2Oc2cc(O)ccc21	.	.	.	.	.	14.3
COc1ccc(CCNC(=O)c2cc3c(=O)n4cccc(C)c4nc3n(CCCN3CCOCC3)c2=N)cc1	.	.	.	.	.	.
CCN(CC)CCN(C(=O)c1cc2ccccc2cc1OC)c1nc2ccc(F)cc2s1	.	46.9!	.	.	.	.
O=C(NCCc1nnc2ccc(SCc3c(F)cccc3Cl)nn12)c1ccc(F)cc1	/	.	/	/	/	/
CC(=O)c1ccccc1OC[C@@H](O)CN1CCN(C(c2ccccc2)c2ccccc2)CC1	/	.	/	/	/	/
O=C(Nc1nnc(C2CCC2)s1)c1ccccn1	/	102	/	/	/	/
COCCCN=Cc1c(O)[nH]c(=S)[nH]c1=O	.	.	.	.	33	.
CCN(CC)C(=O)COc1ccc(-c2nnc(Nc3ccc(OC)c(C(=O)NC)c3)c3ccccc23)cc1	.	.	/	.	46	.
Cc1ccc(C)c(NC(=O)/C(C#N)=C/c2ccc[nH]2)c1	.	.	.	.	31	.
COc1ccc(N2C(=O)c3ccccc3NC2(C)C)cc1	.	.	.	.	.	.
O=C(O)c1cccc(C(=O)c2cccc(C(=O)O)c2)c1	.	.	.	.	.	.
COC(=O)c1ccc(C2NC(=S)N(c3ccccc3)C(C)=C2C(=O)Nc2ccccc2OC)cc1 (centres undefined)	.	.	.	+	.	.
c1coc(-c2nc3ccccc3nc2-c2ccco2)c1	.	.	.	.	.	.
CN(C)c1ccc(-[n+]2c(-c3ccccc3)cc(-c3ccccc3)cc2-c2ccccc2)cc1	/	.	/	.	.	/
NS(=O)(=O)c1cc2c(cc1Cl)NC(C1CC3C=CC1C3)NS2(=O)=O (centres undefined)	.	.	.	.	.	.
O=C(C[C@@H]1Sc2ccc(C(F)(F)F)cc2NC1=O)Nc1ccc(OC(F)F)cc1	/	.	/	/	/	/
CCOC(=O)c1c[nH]c(=S)n(-c2ccccc2)c1=O	.	.	.	.	39	.
NCCSC1CC(=O)N(c2ccc(Cl)c(Cl)c2)C1=O (centres undefined)	.	.	.	47	.	.
CCCOc1ccc(C(=O)Nc2ccc(C)cc2[N+](=O)[O-])cc1	.	.	.	.	.	.
COc1ccc(S(=O)(=O)c2ccc(NCCc3c[nH]c4ccc(OC)cc34)nn2)cc1	/	.	/	/	/	/
Cc1nn2c(-c3cccnc3)ccnc2c1-c1ccccc1	.	.	.	.	.	.
SMILES	Rv3671c inh	PriA SSB inh	Mtb bLac sens	Mtb FBA inh	GDH-TPI counter	Mtb UGM inh
Cc1ccc(-c2csc(/C(C#N)=C(\O)CN3CCN(C(=O)c4ccco4)CC3)n2)cc1	.	/	.	.	31.3	.
O=C(Nc1sc(-c2ccccc2)cc1C(=O)O)c1ccccc1	.	.	.	.	34.6	.
COc1cccc(-c2cc(C(=O)NCc3ccco3)no2)c1	.	.	.	.	.	.
N#C/C(=C\C=C\c1ccccc1)C(=O)NCc1cccnc1	.	.	.	.	31	.
CC(=O)Nc1ccc(S(=O)(=O)NCCn2ccnc2-c2ccccn2)c(C)c1	/	.	/	/	/	/
CSc1nc(=S)c2[nH]c(=S)[nH]c2[nH]1	/	.	.	.	33	.
O=C(Nc1ccc(C(=O)O)cc1)/C(=C\c1ccco1)NC(=O)c1ccc(Br)o1	.	.	.	.	.	.
Cc1cc(C(F)(F)F)nc(CCNC(=O)Nc2ccc3c(c2)OCO3)n1	/	44	/	/	/	/
COc1ccccc1CNC(=O)CC1CCCCN1S(=O)(=O)c1cccs1 (centres undefined)	/	.	/	/	/	/
Cn1c(=NNC(=O)c2ccccc2F)sc2ccccc21	/	.	/	/	/	/
CN(C)c1ccc(/C=N/NC(N)=S)cc1[N+](=O)[O-]	.	/	/	.	43	.
CC(C)S(=O)(=O)c1cccc(C(=O)Nc2nnc(-c3cccnc3)o2)c1	/	.	/	/	/	/
CCCC(=O)Nc1c2c(nc3ccccc13)N(c1ccccc1)CC2	.	.	.	192	.	.
COc1cc(OC)c(-n2nnc(-c3nsc(NC(=O)c4ccco4)n3)c2C)cc1Cl	/	.	/	/	/	/
